PubChem BioAssay
Calls of active or inactive are those of the source.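 How the source made its calls: active means GFP response above 150% of the DMSO level; inconclusive means fewer than 70 events counted for a yeast strain; inactive means the rest.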

Assay: AGP1-GFP expression modulators, hit retest, confirmation, cell-based, flow cytometry, S. cerevisiae, cherry picks (AID 2273);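 further: median GFP channel fluorescence over the whole cell population gate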
Details: S. cerevisiae AGP1-GFP strain, 3 h, at 10 µM

Structure (SMILES) | GFP response, % of DMSO
Cc1ccc(C(=O)OCC(=O)Nc2ccccc2Sc2ccccc2)cc1C | 99.3% (inactive)
CCCCCCc1cc2cc(-c3nnc(-c4ccccc4OC)o3)c(=O)oc2cc1O | 99.1% (inactive)
O=C(OCn1ncc(Br)c(Br)c1=O)c1ccc(F)cc1 | 106% (inactive)
CSc1ccc(-c2cc(=O)c3ccccc3o2)cc1 | 90.5% (inactive)
c1cc2c(cc1C1CCCCC1)c1c3n2CCCNC3CCC1 (centres undefined) | 105% (inactive)
CCOC(=O)C1(CCCc2ccccc2)CCN(C(=O)c2cc(C)nn2CC)CC1 | 99.3% (inactive)
Cn1cnnc1SCC(=O)Nc1nc(-c2ccc(F)cc2)cs1 | 99.4% (inactive)
O=C1C=C(c2ccccc2)C(=O)N1Nc1ccccc1 | 78.4% (inactive)
S=C(Sc1ccc(Cl)cc1)Sc1ccc(Cl)cc1 | 110% (inactive)
O=C(O)c1ccc(N/N=C/c2c(F)cccc2Cl)cc1 | 94% (inactive)
Cc1ccc(-c2csc(NC(=O)c3ccno3)n2)cc1 | 95.1% (inactive)
Cc1nn(C)cc1C(C)NC(=O)c1cc(COc2ccc(F)c(F)c2)on1 (centres undefined) | 93.7% (inactive)
CN(O)/C=c1/ccc2c(n1)C(=O)C=CC=2 | 93.2% (inactive)
CCOc1ccc(S(=O)(=O)n2ccnc2C)cc1 | 102% (inactive)
CCCCN(CC)S(=O)(=O)c1ccc(C(=O)Nc2nnc(-c3ccccc3Cl)o2)cc1 | 92.7% (inactive)
Oc1c(CN2CCCCC2)cc(Br)c2cccnc12 | 96.7% (inactive)
O=C(O)c1ccc(N/N=C/C(Br)=C/c2ccccc2)cc1 | 94.7% (inactive)
Cc1ccc(NC(=O)COc2ccc(Br)cc2C)cc1 | 96.7% (inactive)
CCCn1c(=O)c(C(=O)Nc2ccccc2C(=O)OCC)c(O)c2ccccc21 | 110% (inactive)
N#C/C(C(=O)Nc1ccc(Cl)cc1)=C(/S)Nc1ccccc1 | 100% (inactive)

Structure (SMILES) | GFP response, % of DMSO
CN1/C(=C\C(=O)c2cccc(S(=O)(=O)N3CCCCC3)c2)C(C)(C)c2ccccc21 | 97.2% (inactive)
CCn1c(=O)c(C(=O)NCc2ccc(OC)cc2)c(O)c2ccccc21 | 100% (inactive)
C/C(=N/NS(=O)(=O)c1ccccc1)c1ccc(NC(=O)C(F)(F)F)cc1 | 91% (inactive)
CS(=O)(=O)c1nc(-c2ccccc2)cc(C(F)(F)F)n1 | 102% (inactive)
CCOc1ccc(/C=C/C(=O)c2c(O)cc(C)oc2=O)cc1 | 107% (inactive)
CCCc1[nH]nc2c1C(c1cccnc1)C(C#N)=C(N)O2 (centres undefined) | 103% (inactive)
O=C1CC(Sc2nnc(-c3ccccc3)o2)C(=O)N1c1ccccc1 (centres undefined) | 98.7% (inactive)
O=C(NNC(=O)C1CCCCC1)C(=O)NC1CCCCC1 | 104% (inactive)
Cc1ccc(/C(C#N)=C\c2ccc(N3CCOCC3)o2)cc1 | 99.4% (inactive)
N/C(Cc1ccc(Cl)c(Cl)c1)=N\OC(=O)c1cccs1 | 103% (inactive)
Cn1cc([N+](=O)[O-])c(C(=O)Nc2nc(-c3ccc(Cl)cc3)cs2)n1 | 95.5% (inactive)
CCCOc1ccc(C(=O)NNC(=S)NC(=O)c2ccccc2)cc1 | 98.3% (inactive)
COc1ccc(N2C(=O)c3cccc4cccc(c34)C2=O)nn1 | 98% (inactive)
Clc1ccc(OCCn2cnc3ccccc32)c(Cl)c1 | 92.7% (inactive)
N#C/C(=C\c1ccccn1)c1nc2ccccc2s1 | 205% (active)
COc1ccc(S(=O)(=O)NCC(=O)N(CC(=O)NCc2ccco2)Cc2ccc(F)cc2)cc1 | 103% (inactive)
Cc1cc(OCc2ccc(C(=O)NN=C3CCCC3)cc2)ccc1Cl | 101% (inactive)
CCCCC(=O)NNC(=S)NC(=O)c1ccc(C)cc1 | 100% (inactive)
Cc1ccc(N2C(=O)C3C4C=CC(CNC(=S)Nc5ccc(F)cc5)(O4)C3C2=O)cc1 (centres undefined) | 105% (inactive)
